Laboratory results taken from PubChem BioAssay AID2639 (National Center for Advancing Translational Sciences (NCATS), 2010).
Activity calls are given as the source filed them. A call without a number means that no potency is given here. Calls follow the shape of the full dose curve.

Assay: Platelet Aggregation Secondary Assay for Inhibitors of Platelet Integrin alphallb-beta3
Conditions: platelet-rich plasma, ADP-induced aggregation, absorbance 563 nm
Description: NIH Molecular Libraries Probe Production Network [MLPCN] NIH Chemical Genomics Center [NCGC] MLPCN Grant: 1 R03 MH083257-01 Assay Provider: Barry Coller, Rockefeller University NCGC Assay Overview: The alphaIIbbeta3 receptor plays a vital role in hemostasis and thrombosis, where receptor deficiency causes the hemorrhagic disorder, Glanzmann thrombasthenia, and uncontrolled receptor activation causes thrombosis and blood vessel occlusion. Small molecule inhibitors of alphaIIbbeta3, tirofiban and eptifibatide, have undesirable side effects thought to arise from conformational changes in alphaIIbbeta3. These changes transiently activate the receptor to cause spontaneous platelet aggregation and thrombus formation. […] This secondary assay measures platelet aggregation (Blue et al., 2008). Platelets are induced to aggregate and aggregation is tracked by the change in absorbance over time. Inhibitors of alphaIIbbeta3 block platelet aggregation and decrease the rate of change in absorbance.
NCGC Assay Protocol Summary: Untreated 96-well polystyrene plates (Nunc, Rochester, NY) were blocked for at least 1 hour with HBMT (138 mM NaCl, 12 mM NaHCO3, 10 mM HEPES, 2.7 mM KCl, 0.4 mM NaH2PO4, 0.1% glucose, 0.35% BSA, pH 7.4). Compounds (33 uL in HBMT) and citrated platelet-rich plasma (67 uL) were added to the wells. After plates equilibrated at 37 C in the plate reader (SpectraMax; Molecular Devices, Sunnyvale, CA) for 10 minutes, aggregation was initiated by adding ADP (5 uM final concentration; Chrono-Log Corp, Havertown, PA). Absorbance (Abs) was measured at 563 nm every 10 seconds with 3 seconds of shaking between determinations for 8 minutes. Reference Blue R, Murcia M, Karan C, Jirouskova M, and Coller BS. Application of high-throughput screening to identify a novel alphaIIb-specific small- molecule inhibitor of alphaIIbbeta3-mediated platelet interaction with fibrinogen. Blood. 2008, 111(3):1248-56

SMILES	outcome	Potency
Cc1nn2c(=O)cc(N3CCNCC3)nc2s1	inactive	–
CCc1nn2c(=O)c(F)c(N3CCNCC3)nc2s1	–	8.3 µM (active)
O=c1cc(N2CCNCC2)nc2sc(C3CC3)nn12	inactive	–
CCc1nn2c(=O)cc(N3CCN(C)CC3)nc2s1	inactive	–
CCc1nn2c(=O)cc(N3CCNCC3)nc2s1	–	8.4 µM (active)
CCc1nn2c(=O)c(C)c(N3CCNCC3)nc2s1	inactive	–
